Test results taken from PubChem BioAssay AID686979 (National Center for Advancing Translational Sciences (NCATS), 2013).
Several values for one entry are separate records, joined by “and”; a condition that tells them apart may be missing. Equal values may be shown once. In all, about 420,000 compounds went through this assay and about 50,000 (12%) were called active. Roughly 26% stayed inconclusive and do not appear here. The sample as a whole holds a higher share of actives than the screen did. Values without a mark were called inactive. The call rests on the fitted dose curve; in most records, active means well fitted inhibition curve with a large enough effect; inconclusive means small, poorly fitted or top-dose-only effect; inactive means flat fitted curve, though single readings scatter.

experiment: qHTS for Inhibitors of human tyrosyl-DNA phosphodiesterase 1 (TDP1): qHTS in cells in presence of CPT; conditions: chicken DT40 Tdp1-/-;hTDP1 cells + 20 nM CPT, ATP luminescence, 48 h; series mostly up to 46.2 µM; activity change, negative = growth inhibition: at the top concentration; further: nearly all actives have a fitted effect of over 55% in size
In short: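 Cell growth measured by CellTiter-Glo luminescence after a minimum 48 h, 37 C compound exposure with 20 nM CPT in Tdp1-knockout DT40 cells stably expressing hTDP1, seeded 400/well; qHTS titration format.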
On the % scale 0 is the no-effect control and ±100 the full control effect; potency means the concentration at half of the fitted maximal effect.

Structure (SMILES)	activity change, negative = growth inhibition	Potency
CCN1CCN(Cc2cc(OC)c3c(c2)OCO3)CC1	-11.6%	–
COC(=O)CN(CCCl)P1(=O)OCCCN1CCCl (centres undefined)	6.16%	–
CCOC(=O)C1=C(C)OC(N)=C(C(=O)OC)C12C(=O)Nc1ccc(Br)cc12 (centres undefined)	-0.924%	–
O=C(Cc1ccc(Cl)cc1)NCCN1CCN(C(=O)Cc2ccc(Cl)cc2)CC1	-25.6%	–
CN1CCC(N(C)Cc2cccnc2)CC1	10.3%	–
CC(=O)C12CC(C)=C(C)CC1CC1C3CCC4=CC(=O)CCC4(C)C3CCC12C (centres undefined)	–	13 µM (active)
CC1=CC(=O)C2=C(C)C[C@H](O)[C@H]3[C@H](C)C(=O)O[C@@H]3C12 (some centres undefined)	-1.15%	–
COc1cc([C@@H]2c3cc4c(cc3[C@H](OC(C)=O)[C@H]3COC(=O)[C@H]23)OCO4)cc(OC)c1OC	–	0.0794 µM (active)
Cc1ccsc1C(=O)C1CCCN(Cc2ccc(O)cc2)C1 (centres undefined)	0.994%	–
CCC/C(=N\O)c1c[nH]c2ccccc12	-27.1%	–
CN(C)/C=C(\C=[N+](C)C)c1[nH]ncc1[N+](=O)[O-]	2.42%	–
CC1(C)OC[C@@H](COC(=O)CCc2ccc(OC[C@@H](O)CNCCNC(=O)N3CCOCC3)cc2)O1	4.8%	–
C=CCn1c(O)c(/C=N/N2CCOCC2)c(=O)[nH]c1=S	-0.159%	–
Cc1ccc(C(C)C)c(OCC(=O)N2CCN(CC(=O)N3CCOCC3)CC2)c1	1.32%	–
CCOC(=O)CC(SP1(=S)OCC2(CCCCO2)C(C2CCCCO2)O1)C(=O)OCC (centres undefined)	-21.8%	–
Cc1cccc(-n2c(O)c(C=NC34CN5CN(CN(C5)C3)C4)c(=O)[nH]c2=O)c1	6.92%	–
CCCCCn1c(=O)c(C(=O)NCc2ccccc2)c(O)c2ccccc21	–	4.61 µM (active)
c1ccc(CCN2CCC3(CC2)OCCO3)cc1	5.99%	–
O=C(CN1CCCCC1)Nc1ccc(Br)cc1C(=O)c1ccccc1Cl	-26.2%	–
CN1C2CC3CC1C(O3)C2O (centres undefined)	-2.66%	–
Cc1cc(C=C2C(=O)NC(=O)NC2=O)c(C)n1-c1ccncc1	-1.71%	–
Nc1ccc(Cc2ccc(N)c(Cl)c2)cc1Cl	-10.3%	–

Structure (SMILES)	activity change, negative = growth inhibition	Potency
CCN(CC)CCOC(=O)c1cc2cc(COC)ccc2o1	-2.18%	–
COC(=O)C1=C(c2ccc(C(C)=O)cc2)C[C@@H]2CC[C@H]1N2C(=O)NCCNC(C)=O	4.65%	–
C#C[C@]1(OC(=O)CCCCCC)CC[C@H]2[C@@H]3CCC4=CC(=O)CC[C@@H]4[C@H]3CC[C@@]21C	12.4%	–
CC[N+](C)(CC)CCC[n+]1c(-c2ccccc2)c2cc(N)ccc2c2ccc(N)cc21	–	2.58 µM (active)
Cc1nn(Cc2ccccc2Cl)c(Cl)c1C(=O)OC(C(=O)NC(N)=O)C(C)C (centres undefined)	-2.59%	–
CC(=O)c1ccc(S(=O)(=O)N2CCN(c3nc4c(C)c(C)ccc4cc3C#N)CC2)cc1	–	7.08 µM (active)
C[C@]12CCC3C(CC[C@H]4C[C@@H](O)CC[C@]34C)C1C[C@@H](O)[C@H]2O (some centres undefined)	10.8%	–
COCCNC(=O)CN1C2CCC1CC(O)(c1cccnc1)C2 (centres undefined)	12.8%	–
c1ccc(CCCCN2CCC(c3ccccc3)CC2)cc1	–	16.8 µM (active) and 23.1 µM (active)
COc1ccc(C2Oc3c(I)c(OC)cc(OC)c3CC2O)cc1OC (centres undefined)	-8.1%	–
COP(=O)(OC)C(NC(=O)c1ccc(C)cc1)C(Cl)(Cl)Cl (centres undefined)	8.53%	–
CN1CC[C@H](c2c(O)cc(O)c3c(=O)cc(-c4ccccc4Cl)oc23)[C@H](O)C1	–	0.0944 µM (active)
COC1C(O)C(C)OC(OC2CCC3(C=O)C(CCC4C3CCC3(C)C(C5=CC(=O)OC5)CCC43O)C2)C1O (centres undefined)	–	0.206 µM (active)
CCOP(=O)(OCC)C(O)c1ccc(OC)cc1OC (centres undefined)	5.05%	–
COc1ccc(-c2nn(CCC#N)cc2C(=O)Nc2ccc(C(C)=O)cc2)cc1	-15.6%	–
CCCCC(=O)N/N=C/c1c(O)n(CC)c(=S)n(CC)c1=O	–	18.4 µM (active)
C[C@]12CCC3C(CC[C@H]4[C@H](O)[C@H](O)CC[C@]34C)C1CC[C@@H]2O (some centres undefined)	2.04%	–
CC[N+]1(CCOC(=O)C(O)(c2ccccc2)c2ccccc2)CCCCC1	–	inactive
CN(C)c1nc(N(C)C)nc(N(C#N)CCCl)n1	–	inactive
Cc1ccc(S(=O)(=O)N(C)c2ccc(C(=O)NCC3(N(C)C)CCCCC3)cc2)cc1	-16.2%	–
COC(=O)C1=C(c2cc3ccccc3s2)C[C@@H]2CC[C@H]1N2C(=O)NCCO	-29.3%	–
COc1cc(Cl)ccc1Nc1ncc(C(=O)N2CCN(c3ccccc3OC)CC2)c2ccccc12	–	14.6 µM (active)

Structure (SMILES)	activity change, negative = growth inhibition	Potency
O=C(COc1ccccc1Cl)Nc1ccc2nc(SCC(=O)N3CCCC3)sc2c1	–	20.6 µM (active)
CN(C)C1C(=O)C(C(N)=O)=C(O)[C@@]2(O)C(=O)C3=C(O)c4c(O)cccc4[C@@](C)(O)C3C[C@@H]12 (some centres undefined)	–	21.1 µM (active)
NC(=O)Cn1cc(C(=O)c2ccccc2F)c2ccccc21	-3.53%	–
Cc1ccc(Cn2c(C)c3cnn(CC(=O)N4CCC5(CC4)OCCO5)c(=O)c3c2C)cc1	–	20.6 µM (active)
CC(=O)Nc1ccccc1C(=O)OCC(=O)c1cccc2ccccc12	-14.8%	–
COC(=O)C1=C(c2ccc(OCc3ccccc3)cc2)C[C@@H]2CC[C@H]1N2C(=O)NCc1cccc(F)c1	–	25.9 µM (active)
O=C(c1cc(S(=O)(=O)N2CCOCC2)ccc1F)N1CCC2(CC1)OCCO2	-22%	–
Cc1ccc(Cn2nnnc2CN2CCC(n3nnc4ccccc43)CC2)cc1	-24.7%	–
CCOC(=O)c1c(N)n(CCN2CCOCC2)c2nc3ccccc3nc12	-6.44%	–
O=[N+]([O-])c1ccc(Cl)c(Cl)c1	8.09%	–
CC(=O)c1ccc(OC(NC(=O)Cc2ccccc2)C(Cl)(Cl)Cl)cc1 (centres undefined)	-22.9%	–
CCc1ccccc1NC(=O)c1sc2nc3c(cc2c1N)CN(Cc1ccccc1)CC3	–	7.31 µM (active)
C1CC[C@H]([C@@]23C[C@H](C[C@H]4CCCN[C@H]42)[C@@H]2CCCCN2C3)NC1	-5.16% [at 9.04 µM]	–
CCc1nnc(NS(=O)(=O)c2ccc(N=Cc3c(O)n(-c4ccccc4)c(=O)[nH]c3=O)cc2)s1	-0.935%	–
CCCCCCCCCCCCn1ccc(=N)cc1	–	0.461 µM (active)
COc1ccc(NC(=O)N2Cc3ccccc3-n3nncc3C2)cc1	-22.9%	–
CC/C(=N\NC(=O)c1ccccc1O)c1c(O)n(Cc2ccccc2)c(=O)[nH]c1=O	–	inactive
O=C1NC(=O)C(CCOc2ccccc2)(CCc2ccccc2)C(=O)N1	-7.38%	–
C/C(CCc1c[nH]c2ccccc12)=N\O	-8.5%	–
CCN1CCN(C(=O)Cc2coc3cc(C)cc(C)c23)CC1	-4.61%	–
